Measurements taken from PubChem BioAssay AID651704 (Broad Institute, 2012).
Hit rate of the full screen: of about 350,000 compounds, about 1,600 (0.46%) were called active. Shown is part of a subset that was picked to be rich in actives. Values without a mark were called inactive.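 How the source made its calls: active means every replicate reaching a set inhibition limit, whatever the replicate mean (cut at about 25% in these data); inconclusive means mean inhibition reaches that limit but some replicates miss it; inactive means the rest.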

molecular target: Protein AF-9 (Homo sapiens) (UniProt P42568); assay: MLL-AF4/AF9 protein interaction blockers – biochemical, AlphaScreen, biotin-AF4 peptide, FLAG-AF9, single point, primary screen (AID 651704); conditions: biotin-AF4 peptide binding to FLAG-AF9, at 10 µM, active compounds read high;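 further: 0% = plate neutral control median and 100% = total signal loss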
Sequence (P42568 whole entry, looked up): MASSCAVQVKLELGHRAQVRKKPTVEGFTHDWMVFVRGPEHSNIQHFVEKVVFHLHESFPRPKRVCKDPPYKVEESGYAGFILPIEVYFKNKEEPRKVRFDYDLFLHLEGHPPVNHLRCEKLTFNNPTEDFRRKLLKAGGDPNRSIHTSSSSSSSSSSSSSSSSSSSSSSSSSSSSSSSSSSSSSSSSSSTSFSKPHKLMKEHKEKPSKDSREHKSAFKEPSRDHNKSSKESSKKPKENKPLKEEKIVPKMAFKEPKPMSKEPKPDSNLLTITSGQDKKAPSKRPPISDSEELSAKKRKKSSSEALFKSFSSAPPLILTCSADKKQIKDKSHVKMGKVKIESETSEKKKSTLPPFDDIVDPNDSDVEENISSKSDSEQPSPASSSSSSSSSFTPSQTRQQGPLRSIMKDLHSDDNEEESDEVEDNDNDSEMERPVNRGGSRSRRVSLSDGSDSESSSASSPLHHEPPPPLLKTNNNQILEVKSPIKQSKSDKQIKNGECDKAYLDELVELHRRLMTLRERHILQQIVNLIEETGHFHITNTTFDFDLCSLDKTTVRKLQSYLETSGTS

**Q.** Which inhibition does the source give for `CN(C)C(=O)c1ccc(-c2ccccc2[C@@H]2[C@@H](C#N)N(C(=O)C3CCCC3)[C@H]2CO)cc1` here?
**A.** -1.75%

**Q.** Which inhibition does the source give for `CO[C@@H]1CN(C)C(=O)c2cc(NC(C)=O)ccc2OC[C@H](C)N(Cc2ccccn2)C[C@H]1C` here?
**A.** -0.12%

**Q.** Which inhibition does the source give for `C[C@@H]1CN([C@@H](C)CO)C(=O)c2c(c3ccccc3n2C)-c2ccccc2CO[C@@H]1CN(C)Cc1cccc(C(=O)O)c1` here?
**A.** -2.44%

**Q.** Which inhibition does the source give for `COc1ccc2c3c(n(C)c2c1)[C@@H](CO)N(C(=O)Nc1cccc(F)c1)CC31CCN(Cc2nccs2)CC1` here?
**A.** 28.6% (active)

**Q.** How did the inhibition turn out when `Cc1noc(C)c1COc1ccc(C(=O)NCCOc2ccccc2)cc1` was run?
**A.** -1.51%

**Q.** `Cc1ccc(CN2CCN(c3ncccn3)CC2)c(C)c1` was tested. Which inhibition did it give?
**A.** -1.37%

**Q.** With `COc1ccc(NC(=O)Nc2ccc3c(c2)[C@H]2C[C@H](CC(=O)NC4CCCC4)O[C@@H](CO)[C@H]2O3)cc1` as the molecule, how does the inhibition read?
**A.** 0.232%

**Q.** How did the inhibition turn out when `O=C([C@@H]1[C@@H](CO)[C@@H]2Cn3c(ccc(-c4ccccc4F)c3=O)[C@H]1N2C(=O)C1CCC1)N1CCCCC1` was run?
**A.** -3.29%

**Q.** With `COc1ccc2c3c([nH]c2c1)[C@H](CO)N(C(=O)Nc1ccc(F)cc1)CC31CCN(CC2CCOCC2)CC1` as the molecule, how does the inhibition read?
**A.** 11%

**Q.** How did the inhibition turn out when `O=C(CC1CC1)Nc1ccc2c(c1)[C@@H]1C[C@@H](CC(=O)NC3CCCCC3)O[C@H](CO)[C@@H]1O2` was run?
**A.** 0.025%

**Q.** `O=C(c1ccccc1)c1ccc(C(=O)N2CCN(c3ccccc3)CC2)cc1` was tested. Which inhibition did it give?
**A.** -1.66%

**Q.** With `CCN(CC(=O)Nc1ccc(NC(C)=O)cc1)C(=O)C1CC(=O)N(Cc2ccc(C)cc2)C1` (configuration not stated) as the molecule, how does the inhibition read?
**A.** 9.28%

**Q.** For `CC(C)=CCCC1(C)C=Cc2c(ccc3c2[nH]c2cc(O)c(C)cc23)O1` (configuration not stated), which inhibition is on record?
**A.** 26.9% (active)

**Q.** For `COc1ccc(Cn2c(=S)[nH]c3cc(C(=O)NCCCN4CCOCC4)ccc3c2=O)cc1`, which inhibition is on record?
**A.** -9.96%

**Q.** How did the inhibition turn out when `O=C(C[C@@H]1C=C[C@H](NC(=O)Nc2ccccc2F)[C@@H](CO)O1)NCc1ccccc1` was run?
**A.** -2.34%

**Q.** Which inhibition does the source give for `O=C(NCCc1cccc(F)c1)C1CCCN(c2nc3ccccc3s2)C1` (configuration not stated) here?
**A.** 39.3% (active)

**Q.** How did the inhibition turn out when `CO[C@@H]1CN(C)C(=O)c2ccc(NC(=O)C3CCCC3)cc2OC[C@H](C)NC[C@@H]1C` was run?
**A.** -0.502%

**Q.** `O=C(N[C@H]1CC[C@H](CCn2cc(C3(O)CCCC3)nn2)O[C@H]1CO)C1CC1` was tested. Which inhibition did it give?
**A.** -0.223%

**Q.** For `C/C(=N/NS(=O)(=O)c1ccccc1)c1ccc(NC(=O)C(F)(F)F)cc1`, which inhibition is on record?
**A.** 1.28%

**Q.** How did the inhibition turn out when `O=C(CC1CC1)N[C@@H]1C[C@@H]2O[C@H](CO)CC[C@@H]2O[C@@H]1CCc1ccc(C#Cc2ccccc2)cc1` was run?
**A.** -5.03%

**Q.** `CO[C@@H]1CN(C)C(=O)c2ccc(NC(=O)C3CC3)cc2OC[C@H](C)N(C(=O)c2ccccc2)C[C@@H]1C` was tested. Which inhibition did it give?
**A.** -0.663%

**Q.** For `CCCC#Cc1ccc([C@H]2[C@@H](CO)N3C(=O)CN(C(=O)c4ccncc4)C[C@H]23)cc1`, which inhibition is on record?
**A.** -2.78%

**Q.** Which inhibition does the source give for `O=C(NCCCN1CCN(c2ccc(F)cc2)CC1)Nc1ccc([N+](=O)[O-])cc1` here?
**A.** 25.7% (active)

**Q.** `C[C@H](CO)N1C[C@H](C)[C@H](CN(C)Cc2ccc(C(F)(F)F)cc2)Oc2ccc(N(C)C)cc2CC1=O` was tested. Which inhibition did it give?
**A.** 15.8%

**Q.** For `CO[C@@H]1CN(C)C(=O)c2ccc(NC(=O)NC(C)C)cc2OC[C@@H](C)N(C)C[C@H]1C`, which inhibition is on record?
**A.** -3.29%

**Q.** For `CC(=O)c1cccc(-c2cnc3c(NC=O)cc(-c4cccc(C(=O)N(C)C)c4)cn23)c1`, which inhibition is on record?
**A.** -1.2%

**Q.** How did the inhibition turn out when `COc1ccc2c3c([nH]c2c1)[C@H](CO)N(C(=O)c1ccncc1)CC31CCN(C(=O)c2ccncc2)CC1` was run?
**A.** 3.61%
